Rv3671c inh: Rv3671c (M. tuberculosis) protease inhibition; P9WHR9; inhibition, % at 5.96 µM; hit rate 0.048% among 320,000; in the data active = inhibition above about 38%;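 note: extracellular domain of Rv3671c used as enzyme; 0% = enzyme with DMSO and 100% = no enzyme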
FBA Mtb inh: inhibits M. tuberculosis FBA enzyme; purified M. tuberculosis FBA, fluorescence read-out; inhibition, % at 1 µM; hit rate 2.3% among 360,000; AID 588726; in the data active = inhibition above about 27%;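 note: 0% = vehicle and 100% = reference inhibitor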
Target sequence (P9WQA3 whole entry, looked up): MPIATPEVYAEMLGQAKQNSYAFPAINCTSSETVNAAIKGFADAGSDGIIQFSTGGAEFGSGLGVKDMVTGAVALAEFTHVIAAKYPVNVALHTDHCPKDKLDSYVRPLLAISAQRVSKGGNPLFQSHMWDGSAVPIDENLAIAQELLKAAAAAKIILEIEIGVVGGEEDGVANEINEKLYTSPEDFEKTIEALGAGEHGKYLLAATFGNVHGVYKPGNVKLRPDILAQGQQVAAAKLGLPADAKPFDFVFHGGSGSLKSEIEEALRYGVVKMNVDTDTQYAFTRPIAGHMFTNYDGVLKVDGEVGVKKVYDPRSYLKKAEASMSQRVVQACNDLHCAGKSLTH
GDH-TPI counter: inhibits GDH-TPI coupling enzymes, artifact for Mtb FBA screen | inhibition, % at 4.8 µM | GDH-TPI coupled enzyme counterscreen, NADH absorbance | hit rate 1.2% among 360,000; in the data active = inhibition above about 30%;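 note: 0% = DMSO wells and 100% = wells lacking the enzyme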
RecA splice inh: Mtb RecA intein splicing inhibition; P9WHJ3; cell-free RecA intein splicing, fluorescence; inhibition, % (concentration not given with the values); hit rate 0.75% among 290,000; AID 2221; in the data active = inhibition above about 30%;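 note: 0% = vehicle wells and 100% = reference inhibitor control wells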
Mtb betalactam: beta-lactam sensitization of Mtb H37Rv | inhibition, % at 25 µM | AID 434955 | hit rate 0.27% among 330,000 | M. tuberculosis H37Rv growth with meropenem, percent inhibition;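 note: growth measured after seven days incubation then overnight dye step; 0% = bacteria only wells and 100% = bacteria with antibiotic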
Mtb UGM inh: inhibitors of M. tuberculosis UDP-galactopyranose mutase; inhibition, % at 10 µM; purified UGM, fluorescence polarization probe displacement; P9WIQ1; AID 504406; hit rate 0.06% among 320,000; in the data active = inhibition above about 10%, passing the limit was not always enough
GFP chromo cs: counter-screen: blocks GFP chromophore formation. cell-free GFP chromophore formation, fluorescence. AID 434968. hit rate 83% among 2,100. shares compounds with RecA splice inh. EC50, µM
Active calls of the source: *; . = no result given. This is a sample that favours compounds with a hit; in the whole collection about 4% have one here. Unless noted, the rule behind the calls is not given here.

SMILES	Rv3671c inh	FBA Mtb inh	GDH-TPI counter	RecA splice inh	Mtb betalactam	Mtb UGM inh	GFP chromo cs
CCCCn1[nH]c(-c2ccccc2)cc1=O	-147	3	6	97*	9	0	2.8*
COc1ccc(S(=O)(=O)N2CCN(C(=O)CSC(=S)N3CCCC3)CC2)cc1	0	-3	-2	.	-7	-1	.
COC(=O)c1ccc(C(c2c(C)[nH][nH]c2=O)c2c(C)[nH][nH]c2=O)cc1	-6	0	3	95*	5	0	1.4*
Nn1cnnc1N/N=C/c1ccc(Cl)c([N+](=O)[O-])c1	-144	-12	-3	59*	-5	2	25*
COc1cccc(-c2cc(=O)[nH][nH]2)c1	-15	-1	7	98*	-3	1	2.2*
C/C(CC(=O)Nc1ccc(F)cc1F)=N\NC(=O)C(=O)N1CCCCC1	-9	.	.	78*	-4	-1	11*
N#CC(C#N)=NNc1ccc(S(=O)(=O)N2CCCCC2)cc1	-10	-3	13	58*	-3	1	19*
O=C(NCCc1ccccc1F)C1CC(=O)N(c2ccc3c(c2)OCCO3)C1 (stereo unspecified)	.	1	-2	.	.	.	.
Cc1sc(NC(=O)CSC2=NCCS2)nc1-c1ccccc1	-13	2	2	45*	66	0	>38
Cc1[nH][nH]c(=O)c1C(c1ccc(F)cc1)c1c(C)[nH][nH]c1=O	-7	3	-4	98*	10	1	0.62*
COc1cc(/C=C2/C(=O)N(c3ccc([N+](=O)[O-])cc3)N=C2N2CCOCC2)ccc1O	-182	-7	39*	46*	76	2	23*
CCc1c(C)c(C#N)c2nc3ccccc3n2c1NCCCN(C)C	.	3	7	.	.	.	.
O=C1CC(CC(=O)N/N=C/c2ccccc2[N+](=O)[O-])=NN1	-67	-4	8	90*	-1	0	7.3*
CCn1cc(C(=O)NCc2ccc(C)o2)c2cc(OC)c(OC)cc2c1=O	3	0	7	12	-6	0	.
O=C(COC(=O)c1cccs1)NCCN1C(=O)CSC1=O	0	1	7	0	-10	0	.
COc1ccc(CC(=O)Nc2ccc(-c3csc(C)n3)cc2)cc1	-11	3	4	0	22	2	.
Cc1ccc(Cn2c(N/N=C/c3ccncc3)nc3c2c(=O)n(C)c(=O)n3C)cc1	7	-6	26	-12	-1	1	.
COc1ccc(C(=O)NCC(=O)OCC(=O)NCc2ccc3c(c2)OCO3)cc1	2	-2	1	.	-10	0	.
CC1=NN(c2ccccc2)C(=O)/C1=C/c1ccc(Cl)cc1	.	0	-1	85*	6	-2	3.2*
C=CCn1c(=O)c(C(=O)Nc2ccccc2C)c(O)c2ccccc21	.	-1	18	1	.	.	.
COc1cccc(CNCC(=O)NC(=O)NC2CCCC2)c1	-6	-1	-4	.	2	2	.
CN1N=C(C(C)(C)C)CC1=O	-92	.	.	36*	-9	0	19*
Cc1ccc2[nH]c(-c3ccccc3)cc(=O)c2c1	5	7	3	-3	16	-1	.
Cc1ccc(NC2=C(NC(=O)c3ccccc3)C(=O)c3ccccc3C2=O)cc1Cl	-69	-6	12	70*	88	-1	6.4*
Cc1ccc2c(c1)N(C(=O)CSc1nncn1C)C(C)(C)c1ssc(=S)c1-2	3	-6	3	39*	-1	1	14*
Cc1ccc(NC(=O)CSc2ncnc3ccccc23)cc1S(=O)(=O)N1CCCCCC1	-28	-2	14	31*	12	.	>38
CCc1oc2ccccc2c1C(=O)c1cc(Br)c(O)c(Br)c1	1	20	18	26	-3	4	18*

Source: PubChem (several laboratories)
